Measurements from PubChem BioAssay (NCATS).
Inconclusive results are not listed. The source made the active and inactive calls. Unless noted, calls follow the shape of the dose curve; as a rule, active = well fitted curve in the direction sought with a large enough effect; inconclusive = small, poorly fitted or top-dose-only effect, or another doubt; inactive = no such curve, though single readings can be large; an effect the other way counts as inactive or inconclusive. Where a SMILES comes first, the peptide text is derived from it. Bridges are numbered along the chain shown (N, C = ends). [ ]: non-standard residue; d: D form. The star is where a group is joined. X1 = CCC(C)C(N)C1=NC(C(=O)*)CS1; dOrn = NCCC[C@@H](N)C(=O)O

Legend:
[1] = target: Glutathione peroxidase 1 (Homo sapiens) (UniProt P07203); experiment: Primary qHTS Assay for Inhibitors of Recombinant Selenoprotein Glutathione Peroxidase 1 (GPX1) (AID 1845191); also: nearly all actives have a fitted effect of over 65% in size; as to activity, negative = inhibition: % is scaled to controls: 0 for no effect and ±100 for the full control effect
Sequence of Glutathione peroxidase 1 (Homo sapiens) (P07203 whole entry, looked up): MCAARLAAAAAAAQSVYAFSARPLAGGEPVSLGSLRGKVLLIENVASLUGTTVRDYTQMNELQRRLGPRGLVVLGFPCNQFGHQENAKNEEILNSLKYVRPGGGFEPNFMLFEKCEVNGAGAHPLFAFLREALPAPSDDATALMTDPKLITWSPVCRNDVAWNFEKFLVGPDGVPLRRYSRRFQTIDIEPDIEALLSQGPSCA
Summary of the method: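 NADPH consumption tracked by fluorescence at 340/450 nm between t=0 and t=15 min, room temperature. Final mix: 10 nM GPX1, 100 nM glutathione reductase, 1 mM GSH, 0.5 mM NADPH, 0.5 mM cumene hydroperoxide, 0.01% BSA; 30 min compound–enzyme preincubation.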

[2] = target: Phospholipid hydroperoxide glutathione peroxidase GPX4 (Homo sapiens) (UniProt P36969); experiment: Primary qHTS Assay for Inhibitors of Recombinant Selenoprotein Glutathione Peroxidase 4 (GPX4) (AID 1845192); also: nearly all actives have a fitted effect of over 65% in size; as to activity change, negative = inhibition: series mostly up to about 50 µM; % is scaled to controls: 0 for no effect and ±100 for the full control effect
Sequence of Phospholipid hydroperoxide glutathione peroxidase GPX4 (Homo sapiens) (P36969 whole entry, looked up): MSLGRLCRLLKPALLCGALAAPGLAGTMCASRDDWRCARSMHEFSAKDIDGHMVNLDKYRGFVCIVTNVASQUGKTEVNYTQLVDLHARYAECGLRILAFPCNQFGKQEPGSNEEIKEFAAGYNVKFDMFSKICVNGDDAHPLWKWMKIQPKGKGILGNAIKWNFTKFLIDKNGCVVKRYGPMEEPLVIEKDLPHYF
Summary of the method: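 NADPH consumption followed by fluorescence at 340/450 nm, t=0 and after 15 min at room temperature. Reaction started with cumene hydroperoxide (0.5 mM final) after 30 min compound–GPX4 preincubation; final 200 nM GPX4, 100 nM GR, 1 mM GSH, 0.5 mM NADPH.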

[3] = target: Luciferin 4-monooxygenase (Photinus pyralis) (UniProt P08659); experiment: Primary firefly luciferase (FLuc) qHTS assay for identification of artifact compounds. (AID 1845220); also: nearly all actives have a fitted effect of over 60% in size;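 as to activity change, negative = inhibition: series mostly up to about 54 µM; plate controls were DMSO vehicle for no effect and no enzyme for full effect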
Summary of the method: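 Cell-free, 1536-well qHTS. Buffer pH 7.6 with 0.01% Tween-20 and 0.05% BSA; 10 uM D-luciferin, 10 uM ATP; 10 nM P. pyralis luciferase; luminescence after 5 min.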

[4] = Primary fluorescence-based thiol-reactive (MSTI) qHTS assay for identification of artifact compounds. (AID 1845221); also: nearly all actives have a fitted effect of over 65% in size; also: potency is read from the fitted curve at half-maximal effect;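 as to activity change, negative = thiol reactive: series mostly up to about 54 µM; thiol-reactive compounds lower the probe fluorescence signal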
Summary of the method: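 qHTS titration of compound; 4 uM MSTI, PBS pH 7.4, 2% DMSO; 1 h RT, dark; fluorescence 525/598 nm; normalized to Acetyl-MSTI and MSTI; 4-parameter Hill fit.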

[5] = tested on: Nanoluciferase (engineered Oplophorus gracilirostris luciferase); experiment: Primary Nanoluciferase (NLuc) qHTS assay for identification of artifact compounds. (AID 1845222);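 also: series mostly up to about 54 µM; 0% = DMSO and -100% = no enzyme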
Summary of the method: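 Compounds are pinned into diluted (1:55) conditioned medium of NLuc-expressing S16 cells and held 15 min at room temperature protected from light. Nano-Glo substrate follows, and luminescence is read 5 min later.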

[6] = Primary redox qHTS assay for identification of artifact compounds. (AID 1845223);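 also: 0% = DMSO and 100% = reference compound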
Summary of the method: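 Redox-cycling detection via DTT (250 uM final) oxidation coupled to Amplex Red (25 uM)/HRP (250 mU/mL) in HBSS. 15 min preincubation plus 30 min after DTT, room temperature. Ex/Em 525/598 nm; 4-parameter Hill fit against DMSO and 10 uM DA3003.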

[7] = qHTS drug screen for cell cycle checkpoint inhibitors in PARPi-resistant BRCA-mutant ovarian cancer cell lines. (AID 1963452; calls by dose curve; also: potency is read from the fitted curve at half-maximal effect); conditions: PEO1/OlaR viability, CellTiter-Glo luminescence, 96 h; for Z-AUC: stronger effect = lower value
Summary of the method: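 PEO1, PEO4 and PEO1/OlaR ovarian cancer cells, 600 per well, exposed 96 h at 37C to a dilution series. Viability read by CellTiter-Glo luminescence, normalized to DMSO and empty wells; activity summarized as Z-AUC.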

[8] = measured here: PEO1 parental Z-AUC

COc1cccc2c1CCC[C@H]2CN(C)CCc1ccc2ccoc2c1
inactive: Potency [1] | Potency [2] | Potency [3] | Potency [4] | Potency [5] | Potency [6]

COC(=O)C1=COC(OC2OC(CO)C(O)C(O)C2O)C2C1CC(OC(=O)C(O)CC(=O)O)C2C (stereo unspecified)
inactive: Potency [1] | Potency [2] | Potency [3] | Potency [5] | Potency [6]
active: Potency [4] 13000 nM

C[C@@H]1CC[C@]2(C(=O)O)CC[C@]3(C(=O)O)C(=CCC4[C@@]5(C)CC[C@H](O[C@@H]6O[C@@H](C)[C@H](O[C@@H]7O[C@H](CO)[C@@H](O)[C@H](O)[C@H]7O)[C@@H](O)[C@H]6O)C(C)(C)C5CC[C@]43C)C2[C@H]1C (stereo partly specified)
inactive: Potency [1] | Potency [2] | Potency [3] | Potency [4] | Potency [5] | Potency [6]

CCC(NC(=O)CC(NC(=O)C(CO)NC(=O)C(CC)NC(=O)c1ccc[nH]1)c1ccccc1)C(=O)O (stereo unspecified)
inactive: Potency [1] | Potency [2] | Potency [3] | Potency [4] | Potency [5] | Potency [6]

C=C1C(O[C@@H]2O[C@H](CO)[C@@H](O)[C@H](O)[C@@H]2O)CC2C(C)(C)C(O)CCC2(C)C1CC/C(C)=C\CO (stereo partly specified)
inactive: Potency [1] | Potency [2] | Potency [3] | Potency [4] | Potency [5] | Potency [6]

C[C@H]1CN(C[C@H](Cc2ccccc2)C(=O)NCC(=O)O)CC[C@@]1(C)c1cccc(O)c1
-0.254: Z-AUC [7, 8]
-0.529: Z-AUC ([7]; measured here: PEO4 Z-AUC)
inactive: Potency [1] | Potency [2] | Potency [3] | Potency [4] | Potency [5] | Potency [6] | Z-AUC [7] -0.66

COc1cc(N2CCC(O)CC2)ccc1Nc1cc(Nc2ccccc2S(=O)(=O)C(C)C)c2cc[nH]c2n1
inactive: Potency [1] | Potency [2] | Potency [3] | Potency [5] | Potency [6] | Z-AUC [7] 0.976
active: Potency [4] 927 nM
1.41: Z-AUC [7, 8]
0.959: Z-AUC ([7]; measured here: PEO4 Z-AUC)

Nc1ccn([C@@H]2C(F)=C(CO)[C@@H](O)[C@H]2O)c(=O)n1
-0.408: Z-AUC ([7]; measured here: PEO4 Z-AUC)
-0.156: Z-AUC [7, 8]
inactive: Potency [1] | Potency [2] | Potency [3] | Potency [4] | Potency [5] | Potency [6] | Z-AUC [7] 0.41

CCC(C)C(N)C1=NC(C(=O)N[C@@H](CC(C)C)C(=O)N[C@H](CCC(=O)O)C(=O)N[C@H](C(=O)N[C@H]2CCCCNC(=O)[C@H](CC(N)=O)NC(=O)[C@@H](CC(=O)O)NC(=O)[C@H](Cc3cnc[nH]3)NC(=O)[C@@H](Cc3ccccc3)NC(=O)[C@H]([C@@H](C)CC)NC(=O)[C@@H](CCCN)NC2=O)[C@@H](C)CC)CS1 (stereo partly specified) (X1-L[dE]IK[dOrn]I[dF]H[dD]N; lactam 4-C)
0.703: Z-AUC ([7]; measured here: PEO4 Z-AUC)
1.01: Z-AUC [7, 8]
inactive: Potency [1] | Potency [2] | Potency [3] | Potency [4] | Potency [5] | Potency [6] | Z-AUC [7] 0.134

CC(=O)O[C@@H]1[C@H](O[C@@H]2OC[C@](O)(CO)[C@H]2O)[C@@H](O[C@@H]2O[C@@H](C)[C@H](O)[C@@H](O)[C@H]2O)[C@H](OC(=O)[C@]23CCC(C)(C)C[C@H]2C2=CCC4[C@@]5(C)C[C@H](O)[C@H](O[C@@H]6O[C@H](C(=O)O)[C@@H](O)[C@H](O)[C@H]6O)[C@@](C)(C(=O)O)C5CC[C@@]4(C)[C@]2(C)CC3)O[C@@H]1C (stereo partly specified)
inactive: Potency [1] | Potency [2] | activity change, negative = inhibition [3] 3.99% [at 11.6 µM] | activity change, negative = thiol reactive [4] 279% [at 11.5 µM] | activity, negative = inhibition [5] 2.83% [at 11.6 µM] | redox activity (% of DA3003) [6] 2.26% [at 11.5 µM]

COc1ncc(-c2ccc3c(Nc4cc(Oc5cc(F)cc(F)c5)cc(C(=O)O)c4)c(S(=O)(=O)NC4CC4)cnc3c2)c(OC)n1
-0.317: Z-AUC ([7]; measured here: PEO4 Z-AUC)
-0.369: Z-AUC [7, 8]
inactive: Potency [1] | Potency [2] | Potency [3] | Potency [4] | Potency [5] | Potency [6] | Z-AUC [7] -0.517

Cc1nc2c(-c3cnc(N)nc3)nc(N3CCOCC3)nc2n1C(C)C
-1.56: Z-AUC [7, 8]
inactive: Potency [1] | Potency [2] | Potency [3] | Potency [4] | Potency [5] | Potency [6]
active: Potency [7] 436 nM
-1.63: Z-AUC ([7]; measured here: PEO4 Z-AUC)

Cc1ccc(C(=O)Nc2ccc(Oc3cc4cnn(C)c4cc3-c3cn[nH]c3)c(F)c2)c(=O)n1-c1ccc(F)cc1
0.144: Z-AUC [7, 8]
-0.211: Z-AUC ([7]; measured here: PEO4 Z-AUC)
inactive: Potency [1] | Potency [2] | Potency [3] | Potency [4] | Potency [5] | Potency [6] | Z-AUC [7] -0.0237

C[C@]12CC[C@@H]3c4ccc(O[C@@H]5O[C@H](C(=O)O)[C@@H](O)[C@H](O)[C@H]5O)cc4CC[C@H]3[C@@H]1CCC2=O
inactive: Potency [1] | Potency [2] | Potency [3] | Potency [4] | Potency [5] | Potency [6]

CON(C)C(=O)N1N=C(c2cc(F)ccc2F)S[C@@]1(CCCN)c1ccccc1
-2.66: Z-AUC [7, 8]
active: Potency [7] 8.7 nM
-2.54: Z-AUC ([7]; measured here: PEO4 Z-AUC)
inactive: Potency [1] | Potency [2] | Potency [3] | Potency [4] | Potency [5] | Potency [6]

COc1c2c(c(C)c3c1C(=O)OC3)OC1(C)CC(O)C3(O)C(C)(C)OC(=O)CCC3(C)C1C2 (stereo unspecified)
inactive: Potency [1] | Potency [2] | Potency [3] | Potency [4] | Potency [5] | Potency [6]

CCOC(=O)Nc1nc2ccccc2[nH]1
inactive: Potency [1] | Potency [2] | Potency [3] | Potency [4] | Potency [5] | Potency [6]

CNC(=O)c1ccc(Nc2ncc(C(F)(F)F)c(NCc3nccnc3N(C)S(C)(=O)=O)n2)cc1
inactive: Potency [1] | Potency [2] | Potency [3] | Potency [4] | Potency [5] | Potency [6] | Z-AUC [7] -0.202
0.488: Z-AUC [7, 8]
-0.174: Z-AUC ([7]; measured here: PEO4 Z-AUC)

CC1=CCC2C(C)(CO)CCCC2(C)C1CC12OC1C(O)C(CO)=CC2O (stereo unspecified)
inactive: Potency [1] | Potency [2] | Potency [3] | Potency [4] | Potency [5] | Potency [6]
